Screening data (PubChem)
LMP1 NFkB inh: Epstein-Barr LMP1 NF-kappaB reporter inhibition; LMP1-induced NF-kappaB luciferase reporter cells, luminescence; inhibition, % at 12.5 µM; actives 0.69% (n = 350,000); AID 504558; in the data active means inhibition above about 41%;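 further: 0% = neutral control wells and 100% = reference inhibitor control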
Peg3 prom inh-1: Peg3 promoter activity inhibition. HeLa PEG-Prom luciferase reporter, luminescence, overnight. inhibition, % at 20 µM. actives 1.7% (n = 360,000). AID 588405;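 active means inhibition of at least 50% at 20 µM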
TROY NFkB inh: inhibitors of TROY-dependent NF-kB signaling; Q293 LMP1-TROYcd NF-kB luciferase reporter, 4 h; inhibition, % at 10 µM; actives 0.98% (n = 360,000);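 active means compounds whose plate-normalised and pattern-corrected inhibition of the luciferase reporter signal at the single screening dose is 50% or more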
Shn3 inh set2: inhibitors of Schnurri-3 3'UTR reporter in osteoblasts; Clone20 osteoblast Shn3 3'UTR firefly luciferase, 24 h; inhibition, % at 12.5 µM; actives 0.52% (n = 360,000); AID 588674;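 active means mean inhibition of at least 75% with every replicate also reaching 75%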;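 further: 0% = median of neutral control wells and 100% = pilot-screen positive control compound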
MITF TRPM1 inh: inhibitors of MITF-driven TRPM1 promoter in melanoma cells; SK-MEL-5 TRPM1 promoter luciferase, 24 h; inhibition, % at 12.5 µM; actives 0.83% (n = 330,000);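 active means mean inhibition across replicates of 60% or more, whatever share of single replicates reaches that level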
TWEAK Fn14 block: TWEAK-Fn14 signaling inhibition | TWEAK-stimulated Fn14 reporter cells, luciferase luminescence, 8 h | inhibition, % at 10 µM | actives 2% (n = 360,000) | AID 1159606; in the data active means inhibition above about 50%
Peg3 prom inh-2: Peg3 promoter inhibition confirmation | AID 602417 | actives 84% (n = 1,300) | inhibition, % at 20 µM | shares compounds with Peg3 prom inh-1 | HeLa PEG-Prom luciferase reporter, luminescence, overnight;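 active means at 20 µM dose, 40% or more inhibition averaged across four replicates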
* = called active by the depositor; nt = no result given. Rows were chosen to be rich in hits. Some 4.1% of all compounds tested hit in one or more screens of this group.

SMILES | LMP1 NFkB inh | Peg3 prom inh-1 | TROY NFkB inh | Shn3 inh set2 | MITF TRPM1 inh | TWEAK Fn14 block | Peg3 prom inh-2
O=C(C(=O)N(Cc1ccccc1)Cc1ccccc1)c1c(-c2ccccc2)[nH]c2ccccc12 | -2.7 | 63.8* | 17.3 | 13.1 | 12.5 | 51.6* | 68.2*
C=CCN1C(=O)SC(Cc2cccc(OC)c2O)C1=O (centres undefined) | -10.0 | 5.8 | 0.5 | -10.5 | -7.9 | -0.9 | nt
CCN(CC(=O)Nc1ccc(NC(C)=O)cc1)C(=O)CCCSc1nc2ccccc2[nH]1 | -5.0 | 12.4 | -2.2 | -8.5 | 3.8 | -13.3 | nt
O=C(C1COc2ccccc2O1)N1CCN(S(=O)(=O)c2ccccc2)CC1 (centres undefined) | 1.5 | 4.3 | 2.3 | -2.2 | 3.9 | 4.9 | nt
COc1cccc(/C=N/Nc2ccc(C(=O)O)cc2)c1O | 83.1* | 101.4* | 83.8* | 92.3* | 105.3* | 103.3* | 94.2*
CCc1ccc(NC(=O)CSc2nc(=O)n3cc(C)ccc3n2)cc1 | 7.3 | -30.5 | -6.3 | 10.5 | -15.5 | 0.7 | nt
O=C(O)c1cccc(COc2ccccc2Cl)c1 | 74.4* | 92.1* | -10.1 | 88.7* | 91.9* | 73.2* | 82.2*
CC1CCCCN1C(=O)CCS(=O)(=O)c1cccc2nonc12 (centres undefined) | 2.0 | 7.8 | -1.8 | -6.8 | 0.6 | -5.0 | nt
Cn1ccc2c(-c3ccc(F)cc3F)cc3c(c21)C1CCC3C1 (centres undefined) | nt | -37.0 | 1.2 | -8.6 | nt | -14.8 | nt
Cc1ccc(CC(=O)Nc2ccc(Cl)cn2)cc1 | -4.6 | -119.4 | -20.6 | -33.6 | -55.7 | 1.8 | nt
CCOc1ccc(/C=N/NC(=O)c2nnn(-c3nonc3N)c2COc2ccc(F)cc2)cc1 | 7.2 | 54.2* | 5.5 | 16.7 | -3.4 | -10.7 | 25.3
O=C(NCC(Cl)c1ccc2ccccc2c1)c1c(F)cccc1F (centres undefined) | 2.0 | -208.4 | -41.6 | -11.7 | nt | 2.7 | nt
CCOc1ccc(NC(=O)CN(C)C(=O)c2ccc(=O)[nH]c2)cc1OCC | -8.0 | 16.8 | -0.5 | -2.3 | -7.0 | -14.3 | nt
CCCN(CC(=O)Nc1cc(Cl)cc(Cl)c1)CC(=O)Nc1ccc(F)c(F)c1F | -6.2 | 87.5* | 42.4 | 10.2 | -21.3 | 49.0 | 91.4*
Cc1ccc(S(=O)(=O)N2CCN(CN3C(=O)CC4(CCCC4)C3=O)CC2)cc1 | 2.0 | 11.5 | -2.1 | 14.0 | -1.1 | -0.3 | nt
CCCCNC(=O)C(C)N(CCN(C)C)C(=O)CCCN1C(=O)NC(c2ccc([N+](=O)[O-])cc2)C(C(=O)OCc2ccccc2)=C1C (centres undefined) | 3.7 | 57.0* | 4.8 | -4.7 | 18.0 | -46.9 | 31.2
COc1ccc2c(c1)[nH]c1c(=O)n(/N=C/C3C(C)C=C(C)CC3C)c(=O)[nH]c12 (centres undefined) | -40.1 | 58.5* | 6.4 | 26.0 | 12.4 | -0.3 | 45.4*
O=C(CCN1C(=O)c2ccccc2C1=O)Nc1ccc(-c2nc3ccccc3o2)cc1 | 5.5 | -168.2 | -21.2 | -9.4 | -21.5 | -25.0 | nt
CS(=O)(=O)c1ccc(C(=O)NCCN2C(=O)S/C(=C\c3cccnc3)C2=O)cc1[N+](=O)[O-] | -9.1 | 99.2* | 15.1 | 40.5 | 69.5* | 83.5* | 54.1*
O=C(CSc1nnc(NC(=O)c2c(F)cccc2Cl)s1)Nc1ccccc1F | -3.7 | -27.0 | -9.1 | -31.8 | 2.4 | -47.9 | nt
O=C(NCC(=O)N1CCOCC1)c1ccc(Cl)c(Cl)c1 | -10.3 | -74.5 | -2.3 | -13.7 | -21.6 | -3.0 | nt
Cc1cc(Cl)ccc1N(CC(=O)N=Nc1c(O)[nH]c2ccccc12)S(C)(=O)=O | 5.3 | 20.3 | -11.1 | 6.2 | 9.7 | 2.3 | nt
COc1cccc(NC(=O)CN(C)C(=O)c2cccnc2Nc2cccc(C(F)(F)F)c2)c1 | -20.0 | 69.3* | 2.6 | 30.5 | 27.7 | 25.5 | 72.9*
Cc1ccc(C(C)NC(=O)COC(=O)C2=COCCO2)cc1C (centres undefined) | -4.9 | 2.5 | -4.1 | -0.5 | 5.8 | -0.7 | nt
CC1(Cc2ccc(Cl)c(Cl)c2)C(=O)Nc2ccc(S(=O)(=O)NC3CCCCC3)cc21 (centres undefined) | nt | 69.4* | 30.6 | 24.0 | nt | 47.3 | 68.2*
CCCOc1ccc(NC(=O)CC2C(=O)N(CC)C(=S)N2CCCN2CCN(Cc3ccccc3)CC2)cc1 (centres undefined) | -40.6 | 76.0* | 2.2 | 0.7 | 73.3* | 19.8 | 80.3*
Cc1c(/C(O)=C2/C(=O)C(=O)N(Cc3cccnc3)C2c2ccccn2)cnn1-c1ccccc1 (centres undefined) | 37.8 | 65.8* | 91.5* | 60.2 | 48.7 | 101.4* | 59.0*
